This is one part of a sample in which hits are shown more often than they occur.
NOMO-1 viab – STK33 inhibitor candidate reducing NOMO-1 cell viability; NOMO-1 AML viability, CellTiter-Glo luminescence, 72 h; inhibition, % (concentration not given with the values); 37,000 tested, 7.5% active; in the data active = inhibition above about 80%; inconclusive = no clear call, values can overlap the other calls
STK33 kin inh – human STK33 kinase inhibition; ADP-Glo luminescence, MBP substrate; inhibition, % at 12.5 µM; 27,000 tested, 0.44% active; in the data active = inhibition above about 20%; inconclusive = no clear call, values can overlap the other calls
Target sequence (Q9BYT3 whole entry, looked up): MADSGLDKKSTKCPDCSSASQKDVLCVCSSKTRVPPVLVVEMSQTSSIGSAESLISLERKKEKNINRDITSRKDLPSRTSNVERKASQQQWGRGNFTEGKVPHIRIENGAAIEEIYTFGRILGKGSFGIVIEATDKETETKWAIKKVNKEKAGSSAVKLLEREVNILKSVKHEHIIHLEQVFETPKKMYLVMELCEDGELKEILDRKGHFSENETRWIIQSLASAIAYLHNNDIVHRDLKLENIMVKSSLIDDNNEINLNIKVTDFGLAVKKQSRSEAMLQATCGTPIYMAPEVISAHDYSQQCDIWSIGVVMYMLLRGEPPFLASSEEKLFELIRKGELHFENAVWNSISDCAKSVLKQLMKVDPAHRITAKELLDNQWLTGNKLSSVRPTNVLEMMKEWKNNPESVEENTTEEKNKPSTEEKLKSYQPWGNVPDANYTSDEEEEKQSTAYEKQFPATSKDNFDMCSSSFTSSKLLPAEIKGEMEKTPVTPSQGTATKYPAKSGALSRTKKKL
PD-1 reverse act – reversal of PD-1 mediated T-cell inhibition; 29,000 tested, under 10 active; primary human CD4 T cells, PD-L1 beads, CellTiter-Glo 96 h; activation, % (test concentration not listed); call rule not given here
A number is an active result; ! = a repeat was not active.

Results for Cc1nn(CC(=O)Nc2cc(F)ccc2F)c(C)c1[N+](=O)[O-] ?
NOMO-1 viab: inactive; STK33 kin inh: inactive

Results for C[C@H](CO)N1C[C@H](C)[C@H](CN(C)S(=O)(=O)c2ccc(Cl)cc2)Oc2ccc(NC(=O)Nc3ccccc3)cc2CC1=O ?
NOMO-1 viab: 111

What do the screens show for `CC(C)NC(=O)Nc1ccc2c(c1)CC(=O)N([C@@H](C)CO)C[C@@H](C)[C@@H](CN(C)Cc1ccc(C(F)(F)F)cc1)O2`?
NOMO-1 viab: inactive; STK33 kin inh: inactive; PD-1 reverse act: inactive

What do the screens show for `C[C@@H]1CCCCO[C@H](CN(C)Cc2ccc(Cl)c(Cl)c2)[C@@H](C)CN([C@H](C)CO)C(=O)c2cc(NC(=O)Nc3ccccc3)ccc2O1`?
NOMO-1 viab: inconclusive; STK33 kin inh: inactive; PD-1 reverse act: inactive

What do the screens show for `COc1ccc(NC(=O)Nc2ccc3c(c2)CC(=O)N([C@H](C)CO)C[C@@H](C)[C@@H](CN(C)S(=O)(=O)c2ccc(C)cc2)O3)cc1`?
NOMO-1 viab: inactive; STK33 kin inh: inactive; PD-1 reverse act: inactive

Results for O=C1NC(=O)C(=Cc2ccc(-c3ccccc3)o2)C(=O)N1 ?
NOMO-1 viab: 125.9; PD-1 reverse act: inactive

Results for C[C@@H]1CN([C@H](C)CO)C(=O)c2cc(NC(=O)Nc3ccccc3)ccc2O[C@@H]1CN(C)Cc1ccncc1 ?
NOMO-1 viab: inactive; PD-1 reverse act: inactive

How did CCOC(=O)c1c(CN(CC)CC)oc2ccc(OC)cc12 do in these assays?
NOMO-1 viab: inactive; PD-1 reverse act: inactive

How did Cc1ccc(C(=O)/C=C2/NCCNC2=O)cc1 do in these assays?
NOMO-1 viab: inactive; PD-1 reverse act: inactive

Results for Cc1ccc(-c2nc3ccccc3[nH]2)cc1NC(=O)COc1cccc([N+](=O)[O-])c1 ?
NOMO-1 viab: inactive; STK33 kin inh: inactive; PD-1 reverse act: inactive

Results for C[C@H]1C(=O)N2c3ccccc3[C@@]3(O)C[C@@H]4C(=O)N[C@@](C)(c5nc6ccccc6c(=O)n54)N1[C@@H]23 ?
NOMO-1 viab: inactive; STK33 kin inh: inactive; PD-1 reverse act: inactive

How did C[C@@H]1CCCCO[C@@H](CN(C)Cc2ccc(Cl)c(Cl)c2)[C@@H](C)CN([C@H](C)CO)C(=O)c2cc(NC(=O)Nc3ccccc3)ccc2O1 do in these assays?
NOMO-1 viab: 103; STK33 kin inh: inactive; PD-1 reverse act: inactive

Results for COc1c(O)ccc(C(c2cn(C)c3ccccc23)c2cn(C)c3ccccc23)c1[N+](=O)[O-] ?
NOMO-1 viab: inactive; STK33 kin inh: inactive

How did CCOC(=O)C1=NNCC1C(=O)OCC (stereo unspecified) do in these assays?
NOMO-1 viab: 96; PD-1 reverse act: inactive

What do the screens show for `COc1cc(NC(=O)CCn2cnc3ccccc3c2=O)c(OC)cc1Cl`?
NOMO-1 viab: inactive; STK33 kin inh: inactive; PD-1 reverse act: inactive

Results for COc1ccc([N+](=O)[O-])cc1NC(=O)COc1ccc(Br)cc1Cl ?
NOMO-1 viab: inactive; STK33 kin inh: inactive

Results for C[C@H](CO)N1C[C@H](C)[C@H](CN(C)C(=O)NC2CCCCC2)Oc2c(NS(=O)(=O)c3ccc(Cl)cc3)cccc2C1=O ?
NOMO-1 viab: 88; PD-1 reverse act: inactive

What do the screens show for `COC(=O)C(=O)CC(=O)c1c(F)c(F)c(OC)c(F)c1F`?
NOMO-1 viab: inactive; STK33 kin inh: inactive; PD-1 reverse act: inactive

Results for O=S(=O)(N[C@H]1CCN(Cc2ccc(OCCO)cc2)C1)c1cc(Cl)ccc1Cl ?
STK33 kin inh: inactive

What do the screens show for `O=c1cc(CSc2ccc(Cl)cc2)c2ccc(O)cc2o1`?
NOMO-1 viab: inactive; STK33 kin inh: inactive; PD-1 reverse act: inactive

Results for COC(=O)COc1cccc(NC(=O)c2ccccc2F)c1 ?
NOMO-1 viab: 121.5; STK33 kin inh: inactive; PD-1 reverse act: inactive

Results for O=S(=O)(Nc1cccnc1)c1cccc(S(=O)(=O)c2ccc(Cl)c(Cl)c2)c1 ?
NOMO-1 viab: inactive; STK33 kin inh: inactive; PD-1 reverse act: inactive

Results for O=C(COc1ccc(Cl)cc1C1C2=C(CCCC2=O)NC2=C1C(=O)CCC2)Nc1ccc(Cl)cc1 ?
NOMO-1 viab: 116; STK33 kin inh: inactive; PD-1 reverse act: inactive

Results for CC1=CCC(C(=O)O)C(C(=O)Nc2ccccc2NC(=O)c2ccc(C(F)(F)F)cc2)C1 (stereo unspecified) ?
NOMO-1 viab: inactive; STK33 kin inh: inactive; PD-1 reverse act: inactive

What do the screens show for `C[C@@H]1CN([C@@H](C)CO)C(=O)c2cc(NS(=O)(=O)c3ccccc3)ccc2O[C@H]1CN(C)Cc1ccc(C(=O)Nc2ccccc2N)cc1`?
NOMO-1 viab: inactive; PD-1 reverse act: inactive

What do the screens show for `C[C@H]1CN([C@@H](C)CO)C(=O)c2cccc(NC(=O)C3CC3)c2O[C@@H]1CN(C)Cc1ccc2c(c1)OCO2`?
NOMO-1 viab: inactive

Results for C=CC[C@]1(C(=O)N2CCCCC2)N=C(c2ccc(OCCCO)cc2)O[C@H]1c1ccccc1 ?
STK33 kin inh: inactive

What do the screens show for `Cc1ccc(S(=O)(=O)/C(C#N)=C/Nc2cc(C(F)(F)F)cc(C(F)(F)F)c2)cc1`?
NOMO-1 viab: 89; PD-1 reverse act: inactive

What do the screens show for `COc1ccc(S(=O)(=O)Nc2ccc3c(c2)CC(=O)N([C@@H](C)CO)C[C@@H](C)[C@@H](CN(C)CC2CC2)O3)cc1`?
NOMO-1 viab: inactive; STK33 kin inh: inactive; PD-1 reverse act: inactive

What do the screens show for `C[C@@H]1CN([C@H](C)CO)C(=O)Cc2cc(NC(=O)Nc3ccc4c(c3)OCO4)ccc2O[C@H]1CN(C)S(=O)(=O)c1ccc(F)cc1`?
NOMO-1 viab: inactive; STK33 kin inh: inactive; PD-1 reverse act: inactive

What do the screens show for `COc1ccc([N+](=O)[O-])cc1NC(=O)CN(C)S(=O)(=O)c1ccc(C)cc1`?
NOMO-1 viab: inactive; STK33 kin inh: inactive

Results for Cn1c(=O)c2c(nc(NCc3cccnc3)n2Cc2cccc(Br)c2)n(C)c1=O ?
NOMO-1 viab: inconclusive; STK33 kin inh: inactive; PD-1 reverse act: inactive

Results for N#C/C(=C\Nc1ccc(F)c(Cl)c1)S(=O)(=O)Cc1ccco1 ?
NOMO-1 viab: inactive; STK33 kin inh: inactive; PD-1 reverse act: inactive

What do the screens show for `C[C@@H]1CN([C@@H](C)CO)C(=O)Cc2cc(NS(=O)(=O)c3ccc(F)cc3)ccc2O[C@@H]1CN(C)Cc1ccc(-c2ccccc2)cc1`?
NOMO-1 viab: inconclusive; STK33 kin inh: inactive

How did CCOc1ccc2nc(NCCCO)[nH]c2c1 do in these assays?
NOMO-1 viab: inactive; STK33 kin inh: inactive

How did Cc1nc(SCC(=O)N(c2ccccc2)c2ccccc2)n[nH]1 do in these assays?
NOMO-1 viab: inactive; STK33 kin inh: inactive; PD-1 reverse act: inactive

Results for C[C@H](CO)N1C[C@H](C)[C@H](CN(C)Cc2ccc3c(c2)OCO3)Oc2ccc(NC(=O)Nc3ccc4c(c3)OCO4)cc2CC1=O ?
NOMO-1 viab: inactive

What do the screens show for `C[C@@H]1CN([C@H](C)CO)C(=O)Cc2cc(NC(=O)CCC(F)(F)F)ccc2O[C@@H]1CN(C)Cc1ccc(Oc2ccccc2)cc1`?
NOMO-1 viab: 84; STK33 kin inh: inactive; PD-1 reverse act: inactive
